Screening data: PubChem BioAssay, The Scripps Research Institute Molecular Screening Center
FBW7 act – activators of human E3 ligase FBW7 | normalized activity (activation), % at 26.1 µM | AlphaScreen FBW7–phospho-cyclin E peptide binding, activator screen | 650,000 compounds, 0.13% hits | Q969H0; in the data active means normalized activity above about 1.9%;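 further: purified mutant Fbw7 with reduced substrate affinity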
MITF inh – human MITF inhibition, primary screen; O75030; AlphaScreen MITF homodimerization, bead proximity signal; inhibition, % at 2.6 µM; 650,000 compounds, 0.91% hits; AID 1259374; in the data active means inhibition above about 50%;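 further: 0% = vehicle wells with protein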
Target sequence (O75030 whole entry, looked up): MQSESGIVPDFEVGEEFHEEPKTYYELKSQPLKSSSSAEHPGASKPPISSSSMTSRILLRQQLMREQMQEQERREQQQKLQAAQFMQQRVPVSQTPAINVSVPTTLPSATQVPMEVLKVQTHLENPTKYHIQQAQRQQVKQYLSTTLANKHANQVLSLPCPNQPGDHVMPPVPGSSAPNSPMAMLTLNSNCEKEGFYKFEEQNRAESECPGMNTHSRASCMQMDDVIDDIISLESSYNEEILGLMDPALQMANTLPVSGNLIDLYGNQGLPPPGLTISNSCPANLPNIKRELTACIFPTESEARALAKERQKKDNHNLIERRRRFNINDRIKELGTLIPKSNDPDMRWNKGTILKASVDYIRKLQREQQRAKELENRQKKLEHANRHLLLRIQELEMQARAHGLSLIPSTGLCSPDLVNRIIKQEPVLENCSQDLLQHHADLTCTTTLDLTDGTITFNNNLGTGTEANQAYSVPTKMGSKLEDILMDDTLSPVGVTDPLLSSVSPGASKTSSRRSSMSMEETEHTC
TEAD-YAP block – TEAD-YAP interaction inhibition; HEK-TIYL cells, TEAD-Gal4/YAP UAS-luciferase luminescence; inhibition, % at 9.12 µM; 640,000 compounds, 1.4% hits; AID 1259422; in the data active means inhibition above about 32%;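 further: 0% = median of test compound wells and 100% = reference inhibitor wells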
GPR151 activ – activators of human GPR151. Q8TDV0. PathHunter beta-arrestin GPR151 cells, luminescence. activation, % at 11.2 µM. 650,000 compounds, 1% hits. AID 1508602; in the data active means activation above about 4.9%;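 further: 0% = median of compound wells and 100% = cells with positive control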
The depositor's hits bear a star. An excerpt weighted towards active compounds, which were near 3.5% of everything screened.

SMILES	FBW7 act	MITF inh	TEAD-YAP block	GPR151 activ
Cc1ccccc1NC(=O)CCC(=O)N/N=C/c1cc(Br)ccc1O	0	-24	19	0
O=C(CSc1ccccc1C(=O)O)Nc1ccnc2ccccc12	0	17	-10	2
CC1=C(C(=O)OCc2ccccc2)C(c2ccc(O)c([N+](=O)[O-])c2)C2=C(CC(c3ccccc3)CC2=O)N1 (configuration not stated)	0	15	44*	0
CC(C)(C)C1CCc2c(sc(NC(=O)c3ccccc3F)c2C(=O)O)C1 (configuration not stated)	1	8	43*	-1
CC1=C(C(=O)N2CCOCC2)C(c2cccc([N+](=O)[O-])c2)C2=C(CCCC2=O)N1 (configuration not stated)	0	-1	-2	2
Cc1ccoc1C(=O)Nc1ccc2ccccc2c1	0	8	41*	-9
COc1nccnc1NS(=O)(=O)c1ccc(NC(=O)c2ccccc2[N+](=O)[O-])cc1	0	-17	-1	0
COc1ccc2ccccc2c1/C=C1/SC(=Nc2ccccc2)NC1=O	0	2	44*	0
O=C(c1ccccc1F)N1CCC(O)(c2cccnc2)CC1	0	29	-3	4
Cc1cccc(N2C(=O)C(CC(=O)Nc3ccccc3)N(C(C)C)C2=O)c1 (configuration not stated)	1	2	11	3
O=S(=O)(NC1c2cccc3cccc(c23)C1N1CCN(C(=S)Nc2ccccc2)CC1)c1ccc(Cl)cc1 (configuration not stated)	2.4*	4	-8	0
CCN(CC(=O)Nc1ccc(F)cc1Cl)CC(=O)NC(C)C	0	5	0	-1
CC(=O)Nc1cnc(NC(=O)c2ccc(Cl)cc2)cc1C	0	-2	52*	0
Cc1cc(/C=N\Nc2ccc([N+](=O)[O-])cn2)c(C)n1-c1ccccc1F	0	-11	-57	0
COc1ccc(Nc2nsc(C(=O)c3ccc(F)cc3)c2N)cc1	0	-4	44*	-1
Cc1cccc(C(=O)N[C@H](C(=O)Nc2nc3ccccc3[nH]2)C(C)C)c1	0	-11	66*	0
COc1ccccc1-c1nc2sc3c(c2c(=O)o1)CCCC3	0	-3	68*	3
O=C(NCc1csc(-c2cccs2)n1)c1csc(-c2ccccc2)n1	0	-9	-1	0
COc1ccc(/C=N/NC(=O)c2cc(O)c(O)c(O)c2)cc1Cn1cnc([N+](=O)[O-])n1	0	97*	5	-1
COc1ccc(CCNC(=O)c2cccc(Nc3ccncc3)n2)cc1	0	-2	2	4
COC(=O)CCNC(=O)NC(CCC(C)C)c1c(-n2cccc2)sc2c1CCN(C)C2 (configuration not stated)	0	-3	-6	2
O=C(CSc1nnc2c(n1)[nH]c1ccccc12)Nc1ccc(Br)cc1	0	-3	2	-1
COCCNc1ccc2ncc(-c3cccc(NS(C)(=O)=O)c3)n2n1	0	-18	42*	1
CCCCNC(=O)C(=O)Nc1ccccc1OCC	2.3*	3	0	0
O=[N+]([O-])c1cc(CN2CCN(c3ccccc3)CC2)c(O)c2ncccc12	-1	61*	48*	0
SMILES	FBW7 act	MITF inh	TEAD-YAP block	GPR151 activ
COc1cccc(C(=O)N2CCC3(CC2)CC3C(=O)Nc2ccccc2)c1OC (configuration not stated)	0	2	9	0
C=CCOC(=O)C1=C(C)NC(=S)NC1c1ccc(C(=O)OC)cc1 (configuration not stated)	0	1	36*	-1
Brc1cccc(/C=N/n2cnnc2)c1	0	13	91*	0
CCOc1ccc(-c2c3cc(O)c(=O)cc-3oc3cc(O)c(O)cc23)cc1	0	111*	-5	-1
CCNc1nc(Oc2ccc(C(=O)OCC)cc2)nc(N(C)C)n1	0	-13	-2	1
CC(=O)c1c(C)[nH]c(C(=O)OCC(=O)/C=C2\N(C)c3ccccc3C2(C)C)c1C	0	-7	6	1
COc1ccc(-c2cnc(NCc3cnc(C)cn3)nc2)cc1	1	9	46*	-2
CCOc1ccccc1/C=N/Nc1ncnc2nc[nH]c12	0	-2	8	1
CN(CC(=O)Nc1ccc(C(N)=O)cc1)Cc1ccc(C(C)(C)C)cc1	0	-1	-8	1
CCOC(=O)c1ccc(NC(=O)c2ccc(CS(=O)c3ccc(Cl)cc3)o2)cc1 (configuration not stated)	0	-1	32*	-1
CCN(CC)c1ccc(/C=N/N=C(N)N)c(O)c1	0	13	50*	3
COc1ccc(Cl)cc1NC(=O)CSC1=C(C#N)C(c2ccccc2)C(C(=O)Nc2ccccc2C)=C(C)N1 (configuration not stated)	0	-2	-6	-1
N/C(=N\OC(=O)c1cccc2ccccc12)c1ccc(Cl)cc1	2.1*	13	-8	1
O=C(NCc1cccnc1)c1cccc(-c2cccs2)n1	0	20	5	2
COC(=O)c1ccc2nc(C)cc(Nc3ccc(OC)cc3)c2c1	0	5	-6	0
COc1ccc(CNC(=O)C2CC(c3ccccc3F)=NO2)cc1 (configuration not stated)	0	-11	0	0
COc1cccc(-c2nn3c(C4COc5ccccc5O4)nnc3s2)c1 (configuration not stated)	0	5	61*	2
O=[N+]([O-])c1cccc(/C=N/NC2=Nc3cccc4cccc2c34)c1	0	15	-35	-1
CCn1cc(/C=C/c2nc(O)c([N+](=O)[O-])c(=O)[nH]2)c2ccccc21	0	6	-5	1
O=c1c(-c2cc3ccccc3o2)coc2cc(O)ccc12	0	1	36*	-8
Cc1cc(NCc2cccc(C(F)(F)F)c2)nc(Nc2ccc(-n3ccnc3)cc2)n1	0	0	50*	1
CCN1CCN(CCOc2ccc3ccccc3c2)CC1	0	37	9	1
N/C(=N\c1nc(C(F)(F)F)cc(=O)[nH]1)Nc1ccc(I)cc1	0	-6	45*	-1
O=C(Oc1cc(O)cc2c1C[C@@H](OC(=O)c1cc(O)c(O)c(O)c1)[C@@H](c1cc(O)c(O)c(O)c1)O2)c1cc(O)c(O)c(O)c1	0	62*	-2	-1
O=C(CC(NCc1ccco1)C(=O)O)Nc1ccc(Oc2ccccc2)cc1 (configuration not stated)	0	6	-2	1
SMILES	FBW7 act	MITF inh	TEAD-YAP block	GPR151 activ
COc1ccc(C2=NN(C(=O)c3cc(OC)c(OC)c(OC)c3)C(c3cccc([N+](=O)[O-])c3)C2)cc1OC (configuration not stated)	0	-1	37*	0
O=Cc1ccc(OCc2ccc3c(c2)OCO3)c(Cl)c1	0	5	72*	-8
Cc1cc(Cl)ccc1OCCn1cncn1	0	-1	0	0
C=CCn1c(O)c(/C=C2\C(C)=Nc3ccccc32)c(=O)[nH]c1=S	0	29	-4	0
N/C(=N\N=C/c1ccc([N+](=O)[O-])cc1)N/N=C\c1ccc([N+](=O)[O-])cc1	4.3*	-16	0	0
Cc1nn(-c2ccccc2)c2sc(C(=O)NC(=S)NC3CCS(=O)(=O)C3)cc12 (configuration not stated)	0	-12	-1	2
Oc1c(I)cc(Cl)c2cccnc12	0	4	-7	0
Cc1c(Cl)cccc1NC(=O)CC(NCCCN(C)C)C(=O)O (configuration not stated)	0	-10	-2	-2
COc1cc(/C=C(\C#N)C(=O)c2ccc(O)c(O)c2)cc(I)c1O	0	85*	-1	-1
